# Reference: ChEMBL document CHEMBL4513141, “CO-ADD screening of NIH (USA) - Clinical Collection” (2021)
# Measured potencies and affinities stand elsewhere. Square brackets hold non-standard residues; d marks the D form. Peptide text beside a SMILES is read from it. pGlu = O=C1CC[C@@H](C(=O)O)N1; Thz = O=C(O)[C@@H]1CSCN1
# Test system: Escherichia coli
# Conditions: Concentration 20 uM; ASSAY_TEST Inhibition of Bacterial Growth; detection method Absorption (OD600); MEDIA CAMHB; plate type 384well; NBS; CORNING #3640; time 18 hr
row,Compound,Inhibition [%]
1,OCc1cc(C(O)CNCCCCCCOCCCCc2ccccc2)ccc1O (centres undefined) [SALMETEROL],8.33
2,Cl.O=C1c2c(O)ccc(O)c2C(=O)c2c(NCCNCCO)ccc(NCCNCCO)c21,4.04
3,O=C(NCCO[N+](=O)[O-])c1cccnc1 [NICORANDIL],8.35
4,O=C1C(c2c(O)[nH]c3ccccc23)=Nc2ccccc21,-3.28
5,Cl.O.c1cnc(N2CCN(Cc3ccc4c(c3)OCO4)CC2)nc1,-1.86
6,Cl.O=C1CN2Cc3c(ccc(Cl)c3Cl)N=C2N1 [ANAGRELIDE HYDROCHLORIDE],7.21
7,CC(=CCC1=C(C)C(=O)c2ccccc2C1=O)CCCC(C)CCCC(C)CCCC(C)C (centres undefined),5.45
8,O=C1CC[C@@H](C(=O)N2CSC[C@H]2C(=O)O)N1 [PIDOTIMOD] ([pGlu]-[Thz]-OH),2.88
9,CC1=C(/C=C/C(C)=C/C=C/C(C)=C\C(=O)O)C(C)(C)CCC1 [ISOTRETINOIN],-1.2
10,CN(C)CCN(Cc1ccccc1)c1ccccn1.Cl [TRIPELENNAMINE HYDROCHLORIDE],7.66
11,CC12CC3CC(C)(C1)CC(N)(C3)C2.Cl [MEMANTINE HYDROCHLORIDE],5.88
12,COc1cc(C)c(/C=C/C(C)=C/C=C/C(C)=C/C(=O)O)c(C)c1C [ACITRETIN],4.27
13,Nc1nc(Cl)nc2c1ncn2[C@@H]1O[C@H](CO)[C@@H](O)[C@H]1O,3.01
14,COc1cc2nc(N3CCN(C(=O)C4COc5ccccc5O4)CC3)nc(N)c2cc1OC (centres undefined) [DOXAZOSIN],5.29
